Source: PubChem BioAssay (several laboratories)
ERa SRC1 pot – enhances coactivator binding to human estrogen receptor alpha. P03372. TR-FRET ERalpha-LBD/SRC-Cy5 coactivator binding, 2 h; 100 = basal binding, no effect. coactivator binding (% of control), % at 25.6 µM. 1.3% of 86,000 active; in the data active means activity above about 200%;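 further: binding measured in presence of low estradiol as agonist stimulus; 0% = peptide alone without receptor and 100% = receptor with peptide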
Candida biofilm – kills Candida albicans biofilms; C. albicans biofilm + clotrimazole, Alamar Blue; inhibition, % at 6 µM; 0.14% of 85,000 active;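 active means inhibition above 20%; inactive means inhibition below 20%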;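 further: preformed 24 hr biofilms exposed to compound for 48 hr; 0% = biofilm without compound and 100% = blank killed by clotrimazole plus chlorhexidine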
ERb SRC1 inh – ER-beta (human) coactivator binding inhibition; Q92731; TR-FRET ER-beta LBD / SRC1-Cy5 peptide binding; receptor agonist-loaded with 1 µM estradiol; inhibition, % at 25.6 µM; 1.3% of 86,000 active;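 active means compounds whose percent inhibition of the receptor-coactivator binding signal exceeds about 50% in the single-dose screen, limit read from the data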;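 further: 0% = receptor plus peptide wells without compound and 100% = peptide-only wells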
Target sequence (Q92731 whole entry, looked up, the tested form may be a part): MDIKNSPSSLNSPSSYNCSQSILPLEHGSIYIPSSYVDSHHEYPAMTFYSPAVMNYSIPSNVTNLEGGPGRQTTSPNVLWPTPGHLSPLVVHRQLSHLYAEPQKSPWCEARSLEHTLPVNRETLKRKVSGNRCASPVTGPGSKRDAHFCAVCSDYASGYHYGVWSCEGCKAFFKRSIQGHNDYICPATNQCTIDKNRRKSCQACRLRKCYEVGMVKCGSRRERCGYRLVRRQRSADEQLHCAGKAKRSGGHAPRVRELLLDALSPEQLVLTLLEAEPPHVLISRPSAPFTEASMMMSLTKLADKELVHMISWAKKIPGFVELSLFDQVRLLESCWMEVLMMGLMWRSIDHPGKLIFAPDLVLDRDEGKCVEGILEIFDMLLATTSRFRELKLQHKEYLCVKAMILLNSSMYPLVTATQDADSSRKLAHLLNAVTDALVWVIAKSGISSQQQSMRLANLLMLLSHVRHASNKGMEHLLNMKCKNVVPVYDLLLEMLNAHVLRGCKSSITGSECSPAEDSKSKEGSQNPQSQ
HePTP inh – inhibitors of human HePTP phosphatase | P35236 | recombinant HePTP phosphatase activity, OD absorbance | inhibition, % at 20 µM | 0.64% of 110,000 active | AID 521; in the data active means inhibition above about 50%;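 further: plate controls were vehicle for no effect and reference inhibitor for full effect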
Smad3 FoxH1 inh – Smad3 (human) transcription factor binding inhibition. P84022. TR-FRET Smad3/Dy647-FoxH1 peptide binding, europium anti-His. inhibition, % at 25 µM. 0.29% of 88,000 active;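 active means compounds that reduce the energy-transfer binding signal between the protein and its labelled peptide by more than half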;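 further: 0% = Smad3 plus labelled peptide maximal FRET and 100% = peptide-only background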
ERa coact inh – ER-alpha (human) coactivator binding inhibition; inhibition, % at 25.6 µM; P03372; 1.7% of 86,000 active; AID 629; TR-FRET ER-alpha LBD / SRC-1 peptide, estradiol-bound; in the data active means inhibition above about 50%;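 further: 0% = receptor plus peptide control and 100% = peptide only without receptor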
Numbers without * were called inactive; . = no result given; [ ] = remark or other dose. Hits are enriched below; roughly 2.9% of the tested compounds scored in any of these assays.

SMILES	ERa SRC1 pot	Candida biofilm	ERb SRC1 inh	HePTP inh	Smad3 FoxH1 inh	ERa coact inh
NC1=N[C@@H](c2ccc(Cl)cc2)N(c2ccc(S(=O)(=O)Nc3ncccn3)cc2)C(N)=N1	.	.	.	.	52*	.
CCOc1ccc(-c2nc(C#N)c(N3CCCCCC3)o2)cc1	90	21*	-9	3	9	-4
O=C(Nc1ccc(F)cc1)N1CCN(C(=O)c2ccco2)CC1	.	.	.	-3	.	.
CCN1CCn2c3c(c4cc(C)ccc42)CCCC31 (stereo not drawn)	79	0	56*[fluorescence artefact?]	1	-7	34
Cc1ccc(-c2cc(C(=O)NCc3ccco3)c3ccccc3n2)o1	25	7	73*	26	22	82*
O=C(Oc1ccc([N+](=O)[O-])cc1)c1ccccc1Cl	.	.	.	1	.	.
O=C(Nc1cccnc1)c1cc(-c2ccc3c(c2)OCO3)on1	405*	6	17	5	8	29
S=c1[nH]nc(-c2cc(-c3ccco3)[nH]n2)n1-c1ccccc1Cl	43	1	50*	.	1	33
O=C(Nc1ccc(I)cc1Cl)c1cccc2ccccc12	.	.	.	-13	.	.
CCOC(=O)c1c(NC(=O)c2ccc([N+](=O)[O-])cc2)sc2c1CCC2	.	.	.	4	.	.
CC1CCCN(C(=O)COC(=O)c2n[nH]c3ccccc23)C1 (stereo not drawn)	114	9	-7	-3	4	57*
C=CCN1C(=O)/C(=C\c2ccc(-c3ccc(C(=O)OCC)cc3)o2)C(=O)NC1=S	.	.	.	30	.	.
CCOC(=O)c1cccc(/C=C/N(C)C)c1[N+](=O)[O-]	.	.	.	3	.	.
CC1=C(CC[C@H](C)CO)O[C@@H]2C[C@@H]3[C@H]4CC[C@H]5C[C@@H](O)CC[C@]5(C)[C@@H]4CC(=O)[C@@]3(C)[C@H]12	.	.	.	.	99*	.
O=C(Nc1ncccn1)c1sc2ccccc2c1Cl	.	.	.	-8	.	.
CCn1c(SCC(=O)Nc2ccc3c(c2)OCO3)nc2ccccc21	94	0	-8	.	6	-10
O=C(O)c1cccc2c1NC(c1ccc([N+](=O)[O-])cc1)C1CC=CC21 (stereo not drawn)	.	.	.	103*	.	.
CCN(CC)CCCOC(=O)c1ccc(O)c(OC)c1	.	.	.	-17	.	.
O=C(Nc1nc(-c2ccccc2)cs1)c1cc2ccccc2oc1=O	.	.	.	-15	.	.
CCCCNCc1cc(Cl)c(OCCC)c(OCC)c1	108	5	-4	.	0	9
O=C(COc1ccccc1Cl)NNC(=O)c1ccncc1	.	.	.	101*	.	.
Cc1nn(C)c(C)c1N=Cc1c(O)ccc2ccccc12	96	9	68*[fluorescence artefact?]	0	8	-4
COc1ccccc1NS(=O)(=O)c1ccc(C(=O)OCC(=O)NCc2ccco2)cc1	63	7	45	-5	-3	73*[fluorescence artefact?]
Cc1ccc(C2c3c(oc4ccccc4c3=O)C(=O)N2CCCN2CCOCC2)o1 (stereo not drawn)	103	-2	-1	.	4	-1
Cc1cc(C)c2nc(-c3ccccn3)cc(C(=O)Nc3cc(C)on3)c2c1	102	6	10	-1	12	6
SMILES	ERa SRC1 pot	Candida biofilm	ERb SRC1 inh	HePTP inh	Smad3 FoxH1 inh	ERa coact inh
CCCOc1ccccc1NC(=O)c1c(-c2ccccc2)noc1C	96	30*	-3	10	0	-1
O=[N+]([O-])c1cccc2c1NC(c1ccccc1F)C1CC=CC21 (stereo not drawn)	.	.	.	-1	.	.
Cc1ccc(C(=O)NCCCN2CCOCC2)cc1	95	10	5	.	10	3
COc1ccccc1C(=O)Nc1ccc(S(=O)(=O)N2CCOCC2)cc1	112	-1	-3	-3	-7	-10
O=C(Cc1ccc(Cl)cc1)Nc1ccc2oc(-c3ccncc3)nc2c1	456*	10	8	10	5	5
O=c1c(C(c2ccccc2)c2c(O)sc3ccccc3c2=O)c(O)sc2ccccc12	119	5	29	.	17	81*[fluorescence artefact?]
CN1CCN(C(=O)C(Cc2ccccc2)NS(=O)(=O)c2ccc3c(c2)CCC(=O)N3)CC1 (stereo not drawn)	119	9	-3	0	10	-6
O=c1c2c(-c3ccco3)csc2nc(SCc2cn3cccnc3n2)n1-c1ccccc1	81	3	28	3	8	67*[fluorescence artefact?]
Cc1cc(C)c(C#N)c(SCc2ccccc2)n1	94	5	-3	.	-6	1
CCOc1cccc2cc(C(=O)NCc3cccnc3)c(=O)oc12	174	9	-1	8	-2	4
COc1ccc2c(c1)[n+]([O-])c(/C(C)=N/NC(N)=S)c(C)[n+]2[O-]	.	.	.	.	66*	.
CCOC(=O)Cc1csc(SCC(=O)Nc2sc3c(c2C(N)=O)CCC3)n1	61	9	82*[fluorescence artefact?]	7	4	92*[fluorescence artefact?]
O=C(O)/C(Cc1ccnc2ccccc12)=N\O	.	.	.	.	-14	.
COc1ccc(/C=C/C(=O)Nc2ccc(OC)c(OC)c2)cc1	.	.	.	-3	.	.
Nc1ccc2nc(-c3ccc(Cl)cc3)[nH]c2c1	72	-3	44	4	13	87*[fluorescence artefact?]
C=C(C)COc1ccc(-c2nc(N)nc(C)c2Oc2ccccc2OC)c(O)c1	286*[fluorescence artefact?]	6	59*[fluorescence artefact?]	6	13	29
COCCCNC(=O)CN(c1ccc(OC)cc1OC)S(C)(=O)=O	.	.	.	-1	.	.
O=C1C(Cl)=CC(=NSc2nc3ccccc3s2)C=C1Cl	.	.	.	68*	.	.
COc1ccc(C(=O)N2CCN(Cc3cccc4ccccc34)CC2)cc1OC	.	.	.	4	.	.
C=CCOc1ccc(/C=C2/SC(=O)NC2=O)cc1Br	.	.	.	5	.	.
COc1ccc(-c2nc(N)ncc2Oc2ccccc2Br)c(O)c1	241*[fluorescence artefact?]	8	36	4	6	24
O=C(Cc1ccccc1)Nc1ccc2oc(-c3cccnc3)nc2c1	790*	7	-16	-2	2	-63
O=C(Cn1c(=O)n(Cc2ccco2)c(=O)c2c3c(sc21)CCCCC3)Nc1ccccc1	56	2	80*	.	4	73*
C=CCc1cccc2cc(C(=O)Nc3ccc(S(=O)(=O)Nc4nnc(CC)s4)cc3)c(=O)oc12	.	.	.	103*	.	.
c1cnc(Nc2nc(-c3cccs3)cs2)nc1	.	.	.	102*	.	.
CCOC(=O)C1CCN(c2c(N(C)Cc3ccco3)c(=O)c2=O)CC1	99	22*	-9	3	4	-5
COC(=O)c1ccsc1NC(=O)CSc1nnnn1-c1ccccc1SC	263*[fluorescence artefact?]	4	-9	6	10	-19
CSc1nc2ccc3nc(NC(=O)c4cccs4)sc3c2s1	182	5	79*[fluorescence artefact?]	4	-6	69*[fluorescence artefact?]
